hERG WT inh: blocks the wildtype human KCNH2 potassium channel; 0.37% of 340,000 active; U2OS, BacMam KCNH2, thallium flux FluxOr; hits give low values; activity change, % at 1.84 µM; AID 720551;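 active = maximum activity change below -70%; inconclusive = maximum activity change between -70% and -50%; inactive = maximum activity change above -50%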
Target sequence (Q12809 whole entry, looked up): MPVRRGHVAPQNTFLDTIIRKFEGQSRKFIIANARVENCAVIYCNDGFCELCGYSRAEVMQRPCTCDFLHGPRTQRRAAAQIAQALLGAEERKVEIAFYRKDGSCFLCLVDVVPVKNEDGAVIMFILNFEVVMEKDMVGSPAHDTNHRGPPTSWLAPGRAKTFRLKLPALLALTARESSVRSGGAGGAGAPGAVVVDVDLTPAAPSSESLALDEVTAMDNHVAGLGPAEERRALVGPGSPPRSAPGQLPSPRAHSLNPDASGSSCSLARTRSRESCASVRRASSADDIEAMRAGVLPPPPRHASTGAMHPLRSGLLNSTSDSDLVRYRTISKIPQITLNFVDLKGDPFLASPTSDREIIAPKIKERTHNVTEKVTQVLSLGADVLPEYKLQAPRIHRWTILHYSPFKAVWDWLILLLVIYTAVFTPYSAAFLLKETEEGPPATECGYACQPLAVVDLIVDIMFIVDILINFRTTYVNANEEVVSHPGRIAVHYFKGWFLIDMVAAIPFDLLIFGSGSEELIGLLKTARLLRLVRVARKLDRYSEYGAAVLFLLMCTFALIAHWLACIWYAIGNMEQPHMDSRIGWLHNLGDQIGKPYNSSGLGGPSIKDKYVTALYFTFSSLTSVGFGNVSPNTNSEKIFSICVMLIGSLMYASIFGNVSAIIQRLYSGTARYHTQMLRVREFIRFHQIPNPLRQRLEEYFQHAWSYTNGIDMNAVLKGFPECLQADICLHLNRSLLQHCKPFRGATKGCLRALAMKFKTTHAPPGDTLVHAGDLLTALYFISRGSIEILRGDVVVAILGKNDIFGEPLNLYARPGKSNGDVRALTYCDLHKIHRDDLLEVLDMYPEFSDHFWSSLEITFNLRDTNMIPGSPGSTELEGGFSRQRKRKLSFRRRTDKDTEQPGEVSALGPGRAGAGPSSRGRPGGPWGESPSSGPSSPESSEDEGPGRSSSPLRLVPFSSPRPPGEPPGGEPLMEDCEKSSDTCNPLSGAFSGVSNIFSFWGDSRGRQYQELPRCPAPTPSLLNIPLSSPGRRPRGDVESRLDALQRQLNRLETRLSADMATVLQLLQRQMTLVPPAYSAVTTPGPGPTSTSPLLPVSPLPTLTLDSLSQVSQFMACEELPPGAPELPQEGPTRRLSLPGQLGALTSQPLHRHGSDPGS
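U2OS cells transduced with wild-type KCNH2 virus are loaded with FluxOr dye for 45 min, and thallium flux is measured in kinetic reads before and after stimulation buffer. Rate constants are normalized to DMSO controls.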
Luc counter: counter-screen: inhibitors of Kinase-Glo firefly luciferase. Q27757. Kinase-Glo luciferase, ATP luminescence, 8 min. Potency, µM (series often up to 38.3 µM), usual class: inhibitors. 0.28% of 200,000 active. AID 1379; active = well fitted inhibition curve with a large enough effect; inconclusive = small, poorly fitted or top-dose-only effect; note: nearly all actives have a fitted effect of over 60% in size
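Substrate mix (final 50 mM imidazole pH 7.2, 50 mM KCl, 7 mM MgCl2, 10 uM ATP, 0.01% Tween 20, 0.05% BSA) plus pin-tool compound, then Kinase-Glo detection mix; 8 min ambient, luminescence read.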
KCNH2 3.1 inh: KCNH2 3.1 (human) potassium channel inhibition | activity change, % (tested at about 1.8 µM) | U2OS KCNH2 3.1, thallium flux FluxOr; hits give low values | 0.95% of 340,000 active | AID 720553;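 active = maximum activity change below -70%; inconclusive = maximum activity change from -70% to -50%; inactive = maximum activity change above -50%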;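 note: thallium influx rate constant from kinetic fluorescence after stimulation buffer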
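Kinetic fluorescence (2 min after stimulation buffer) measures Tl+ influx through KCNH2 3.1 expressed by viral transduction in U2OS cells; the rate constant is normalized against DMSO controls serving as positive and negative references.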
Large screens that a line does not name were inactive. Most compounds without a hit are left out; they make up all but 1.2% or so of the library.

C=CCn1c(SCC(=O)Nc2ccc(N3CCOCC3)cc2)nnc1-c1ccncc1	none (no result: Luc counter)
COc1cc(Br)c(CC(=O)NC2CC2)cc1OC	none (no result: Luc counter)
CCc1noc(C)c1C(=O)NNC(=O)c1ccccc1F	none (no result: Luc counter)
CCC1CCCCN1CCCNC(=O)c1ccc(/C=C2/Sc3ccccc3NC2=O)cc1 (configuration not stated)	hERG WT inh inconclusive, KCNH2 3.1 inh -96 (no result: Luc counter)
Cc1cc(C)c(CN2CCN(Cc3ccc(C)o3)C(CCO)C2)c(-n2cccn2)c1 (configuration not stated)	KCNH2 3.1 inh -72
Cc1ccc(-c2[nH]n3c(=O)c4c(nc3c2C)CCCC4)cc1	none
COc1ccc(-c2cc(C3CCN(Cc4ccc([N+](=O)[O-])cc4)CC3)[nH]n2)cc1	hERG WT inh -87.0, KCNH2 3.1 inh -112.3
C=C(C)C1CC=C(C)/C(=N/NC(=O)c2ccc(NC(=O)CCC)cc2)C1 (configuration not stated)	KCNH2 3.1 inh -86.7
O=C(CN1C(=O)c2ccc([N+](=O)[O-])cc2C1=O)NC1CCS(=O)(=O)C1 (configuration not stated)	none (no result: Luc counter)
COC(=O)[C@@]1(Cc2ccc(OC)cc2)[C@H]2c3cc(C(=O)N(C)C)n(Cc4nc5ccccc5[nH]4)c3C[C@H]2CN1C(=O)c1ccccc1	none (no result: hERG WT inh, KCNH2 3.1 inh)
COc1ccccc1-n1c(SCC(N)=O)nc2c(c1=O)SCC2	KCNH2 3.1 inh -70
CCOc1ccc(-n2c(=S)sc3c(=O)n(-c4ccccc4)c(SCC(=O)O)nc32)cc1	none (no result: Luc counter)
NC(=O)CC(NC(=O)c1ccc(Br)cc1)c1ccc(N2CCN(c3ccccc3)CC2)c([N+](=O)[O-])c1 (configuration not stated)	none (no result: Luc counter)
C=C(C)C1COc2cc3oc(=O)ccc3cc2O1 (configuration not stated)	none (no result: hERG WT inh, KCNH2 3.1 inh)
O=C(c1ccc(Cl)c(Cl)c1)N1CCN(Cc2ccc3c(c2)OCO3)CC1	none (no result: Luc counter)
Cc1ccc2[nH]c(C(=O)N3CCN(c4cccc(Cl)c4)CC3)cc2c1	none (no result: Luc counter)
Cc1cccc(NC(=O)c2cc3c(=O)n4ccccc4nc3n(CC(C)C)c2=N)c1	hERG WT inh -117.9, KCNH2 3.1 inh -97.7
CCc1noc(C)c1C(=O)N1CCN(S(=O)(=O)c2cccs2)CC1	none (no result: Luc counter)
COc1ccc(OCC(NS(=O)(=O)c2ccc(-n3cnnn3)cc2)C(C)C)cc1 (configuration not stated)	none (no result: Luc counter)
Cc1cccc(CCN2C(N(C)C)=NC[C@@H]2Cc2ccccc2)c1	none (no result: Luc counter)
CCCCOc1ccc(/C=N/NC(=O)c2nnn(-c3nonc3N)c2CN2CCCCCC2)cc1	KCNH2 3.1 inh -80.5 (no result: Luc counter)
Cc1cc(NC(=O)Cn2c(=O)c3c(ncn3CC(C)C)n(Cc3ccccc3)c2=O)no1	none
N#C/C(=C/c1ccc(N2CCCCC2)o1)C(=O)Nc1ccc(Cl)cc1	KCNH2 3.1 inh inconclusive
CCCCC(C)(O)C/C=C/[C@H]1[C@H](O)CC(=O)[C@@H]1CCCCCCC(=O)O (some centres not stated)	none (no result: hERG WT inh, KCNH2 3.1 inh)
Cc1ccc(-c2csc(Cc3nc(-c4cc5ccccc5oc4=O)cs3)n2)cc1	none
COc1cccc(NC(=O)c2cc3c(=O)n4ccccc4nc3n(CC(C)C)c2=N)c1	hERG WT inh -73.8, KCNH2 3.1 inh -93.3
OCCC1CN(Cc2ccc(-n3cccn3)cc2)CCN1Cc1ccccc1 (configuration not stated)	none
COc1cc(/C=C2/NC(=O)N(Cc3ccccc3F)C2=O)ccc1O	KCNH2 3.1 inh -104.2 (no result: Luc counter)
Cc1c(-c2ccccc2)[nH]n2c(=O)c3c(nc12)CCCC3	KCNH2 3.1 inh -92.0
C[C@H](NC(=O)c1nc[nH]c1C(=O)N1CCNCC1)C(=O)OC(C)(C)C	none (no result: Luc counter)
COc1cccc(C(=O)NNC(=O)C(=O)Nc2ccc(OC)cc2OC)c1	none (no result: Luc counter)
Cc1ccc(S(=O)(=O)N2CCN(C)CC2)c(C)c1N(C)S(=O)(=O)c1ccc(Cl)cc1	KCNH2 3.1 inh -94.3
COCCN(C(=O)CSc1nnc(-c2ccc(F)cc2)n1N)c1c(N)n(CC(C)C)c(=O)[nH]c1=O	none (no result: Luc counter)
COc1ccc(S(=O)(=O)N/N=C\c2ccc([N+](=O)[O-])o2)c(OC)c1	none (no result: Luc counter)
Cc1ccc(C(=O)N2CCc3ccccc32)o1	Luc counter 13µM
Cc1ccc(-n2nnnc2SC(C)C(=O)NCC(=O)Nc2ccc(F)c(F)c2F)c(C)c1 (configuration not stated)	none
Cc1ncc(CN2CCC(CO)(Cc3ccccc3)CC2)s1	none
COC(=O)c1ccccc1NC(=O)CSc1nnc(-c2cccnc2)n1C	none
Cc1cccc(C(=O)NCc2nnc(SCC(=O)NC3CCCC3)n2C)c1	none (no result: Luc counter)
O=C(CSc1nnc(-c2cccs2)n1-c1ccccc1)Nc1ccccc1	hERG WT inh -115, KCNH2 3.1 inh -89
O=P(O)(O)OC1[C@H](O)[C@H](OP(=O)(O)O)C(OP(=O)(O)O)[C@H](OP(=O)(O)O)[C@H]1O (some centres not stated)	none (no result: hERG WT inh, KCNH2 3.1 inh)
O=S(CC(O)c1ccccc1)c1ccccc1 (configuration not stated)	none (no result: Luc counter)
Cc1ccc(NC(=O)CSc2nc3[nH]ncc3c(=O)[nH]2)cc1Cl	none (no result: Luc counter)
Nc1c(C(=O)CSc2nnnn2-c2ccc(O)cc2)c(=O)[nH]c(=O)n1C1CC1	none (no result: Luc counter)
O=C(NCCOc1ccccc1F)C1CCC(=O)N(CCc2cccc(F)c2)C1 (configuration not stated)	none (no result: Luc counter)
CC1CN(C)C(C)C/C1=N/Oc1ccccc1[N+](=O)[O-] (configuration not stated)	none
Cc1ccc2c(CC(=O)NNC(=O)c3ccccc3O)coc2c1	none (no result: Luc counter)
S=c1[nH]nc(C2CC2)n1Cc1ccco1	hERG WT inh -322.7
